Common to all, as to parameters: scale not given: direction of the effect not stated beside the values
In test [1] the target is Protein translocase subunit SecA (Escherichia coli (strain K12)) (UniProt P10408). Description: Assay to Identify E. coli SecA ATPase Inhibitors. The test is classed as functional. Conditions: 30 µM.
For test [2], the target named is T1, Ubiquitin-activating enzyme e1, putative (Leishmania donovani (strain BPK282A1)) (UniProt E9BSI1).
T1 sequence (whole entry): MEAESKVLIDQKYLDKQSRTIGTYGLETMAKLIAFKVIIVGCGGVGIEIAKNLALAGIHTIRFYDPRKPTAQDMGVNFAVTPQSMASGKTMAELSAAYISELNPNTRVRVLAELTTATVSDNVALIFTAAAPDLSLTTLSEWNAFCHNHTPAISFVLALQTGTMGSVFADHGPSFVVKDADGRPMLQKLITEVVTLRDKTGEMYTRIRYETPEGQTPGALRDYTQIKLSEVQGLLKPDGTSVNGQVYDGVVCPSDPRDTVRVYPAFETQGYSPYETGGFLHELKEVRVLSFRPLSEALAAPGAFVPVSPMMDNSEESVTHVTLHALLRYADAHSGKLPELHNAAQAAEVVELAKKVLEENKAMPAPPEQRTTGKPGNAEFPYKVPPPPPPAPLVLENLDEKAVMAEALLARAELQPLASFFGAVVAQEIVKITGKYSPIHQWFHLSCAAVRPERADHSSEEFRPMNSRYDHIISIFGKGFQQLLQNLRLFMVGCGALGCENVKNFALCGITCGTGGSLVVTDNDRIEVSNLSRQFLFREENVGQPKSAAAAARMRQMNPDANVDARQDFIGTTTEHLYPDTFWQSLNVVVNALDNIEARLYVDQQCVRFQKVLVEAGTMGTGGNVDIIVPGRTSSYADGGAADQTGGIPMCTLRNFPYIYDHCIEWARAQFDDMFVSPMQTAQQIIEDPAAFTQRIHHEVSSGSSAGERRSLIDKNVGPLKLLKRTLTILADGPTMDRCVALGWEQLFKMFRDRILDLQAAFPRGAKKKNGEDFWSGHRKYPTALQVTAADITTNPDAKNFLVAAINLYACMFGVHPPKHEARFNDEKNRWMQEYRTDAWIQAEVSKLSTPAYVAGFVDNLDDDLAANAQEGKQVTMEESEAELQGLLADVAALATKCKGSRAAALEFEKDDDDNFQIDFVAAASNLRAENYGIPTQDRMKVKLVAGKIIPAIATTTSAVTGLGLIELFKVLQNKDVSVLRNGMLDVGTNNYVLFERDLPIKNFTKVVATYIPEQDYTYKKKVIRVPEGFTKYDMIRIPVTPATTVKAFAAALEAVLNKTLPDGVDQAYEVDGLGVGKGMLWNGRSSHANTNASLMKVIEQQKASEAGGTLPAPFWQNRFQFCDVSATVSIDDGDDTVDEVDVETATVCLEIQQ
Description: Leishmania donovani Ubiquitin Activating Enzyme (LdE1). The test is classed as functional. The conditions noted are these: 30 µM.

For test [3], the target named is AMP-activated protein kinase, AMPK (Homo sapiens) (UniProt P54646+O43741+P54619+Q9UGJ0+Q9Y478+Q13131+Q9UGI9). Description: AMP-dependent Kinase enzyme assay. An in vitro enzyme assay that detects ADP turnover that is directly proportional to AMPK activity. This uses naive AMPK that is activated during the assay with MK-8722. The format is functional. The conditions noted are these: 30 µM.

Test [4] has as its target Sialic acid-binding Ig-like lectin 9 (Homo sapiens) (UniProt Q9Y336). Description: Hs-Siglec9 ALPHAscreen SOP 20170721. The conditions noted are these: 10 µM.
In another test the test system is Trypanosoma cruzi. Description: Trypanosoma cruzi phosphomannomutase and mannose-1-phosphate guanylyltransferase assay. Conditions: 10 µM. The format is functional.
For test [5], the target named is T2, Arginase-2, mitochondrial (Homo sapiens) (UniProt P78540).
T2 sequence (whole entry): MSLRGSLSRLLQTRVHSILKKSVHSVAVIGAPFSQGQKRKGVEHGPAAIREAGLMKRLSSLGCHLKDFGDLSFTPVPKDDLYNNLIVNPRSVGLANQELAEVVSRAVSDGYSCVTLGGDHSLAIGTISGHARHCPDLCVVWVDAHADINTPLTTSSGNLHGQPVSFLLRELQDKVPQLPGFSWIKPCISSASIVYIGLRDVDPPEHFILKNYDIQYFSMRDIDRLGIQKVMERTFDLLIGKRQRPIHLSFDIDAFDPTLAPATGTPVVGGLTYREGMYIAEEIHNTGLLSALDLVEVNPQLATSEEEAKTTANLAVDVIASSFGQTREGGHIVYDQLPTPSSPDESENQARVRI
Description: in vitro enzyme assay to detect the production of urea directly proportional to the activity of Arginase II. Also: in the data most compounds retested in dose-response had high values. The conditions noted are these: 33.3 µM. The test is classed as functional.

In test [6] the target is T3, Proteasome subunit beta (Trypanosoma cruzi) (UniProt O96673).
T3 sequence (whole entry): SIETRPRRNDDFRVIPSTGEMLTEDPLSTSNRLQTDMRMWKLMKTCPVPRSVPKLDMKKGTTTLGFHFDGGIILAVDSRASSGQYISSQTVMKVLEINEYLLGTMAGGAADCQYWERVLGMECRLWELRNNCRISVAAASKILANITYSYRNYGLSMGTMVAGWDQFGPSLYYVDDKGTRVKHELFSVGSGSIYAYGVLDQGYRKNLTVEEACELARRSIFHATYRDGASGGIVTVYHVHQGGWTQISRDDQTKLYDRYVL
Description: Trypanosoma cruzi proteasome chymotrypsin-like activity (TcProtChymo) assay. Also: in the data most compounds retested in dose-response had high values. Conditions: 9.37 µM. The test is classed as functional.

Another test is filed under the species Homo sapiens. Description: To identify inhibition of the IFN signalling (Jak-Stat) pathway via expression of an eGFP reporter gene under the control of an IFN-stimulated response element (ISRE) containing MxA promoter. The test is classed as functional. The conditions noted are these: 30 µM. On the technique in general: Reporter assays use an easily measured gene product as a stand-in for the process of interest.

Test [7] deals with T4, Tyrosyl-tRNA synthetase, putative (Trypanosoma cruzi (strain CL Brener)) (UniProt Q4DSP6).
T4 sequence (whole entry): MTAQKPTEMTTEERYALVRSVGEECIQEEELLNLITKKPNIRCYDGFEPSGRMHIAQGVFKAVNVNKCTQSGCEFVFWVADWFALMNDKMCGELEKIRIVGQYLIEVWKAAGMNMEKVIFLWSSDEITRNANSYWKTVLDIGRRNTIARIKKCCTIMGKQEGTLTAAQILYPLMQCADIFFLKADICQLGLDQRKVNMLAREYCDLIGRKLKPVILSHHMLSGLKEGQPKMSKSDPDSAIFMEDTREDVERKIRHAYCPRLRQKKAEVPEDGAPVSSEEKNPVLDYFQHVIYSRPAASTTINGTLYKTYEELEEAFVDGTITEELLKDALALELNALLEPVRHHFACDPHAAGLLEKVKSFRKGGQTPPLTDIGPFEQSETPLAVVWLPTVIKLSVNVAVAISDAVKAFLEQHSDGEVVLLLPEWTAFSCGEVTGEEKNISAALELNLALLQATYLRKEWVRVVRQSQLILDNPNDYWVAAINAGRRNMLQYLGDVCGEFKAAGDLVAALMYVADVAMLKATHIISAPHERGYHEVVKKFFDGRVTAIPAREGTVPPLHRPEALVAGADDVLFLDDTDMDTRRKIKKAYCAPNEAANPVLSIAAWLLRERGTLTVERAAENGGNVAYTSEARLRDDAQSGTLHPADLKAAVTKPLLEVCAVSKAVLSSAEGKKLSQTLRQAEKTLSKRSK
Description: Trypanosoma cruzi tyrosyl tRNA synthetase (TcYRS) _High Tyrosine SOP. Also: in the data most compounds retested in dose-response had high values. The format is functional. Conditions: 30 µM.

Test [8] deals with T4, Tyrosyl-tRNA synthetase, putative (Trypanosoma cruzi (strain CL Brener)). The test is described as follows: Trypanosoma cruzi tyrosyl tRNA synthetase (TcYRS) SOP. The test is classed as functional. The conditions noted are these: 30 µM.
Test [9] has as its target Chromo domain-containing protein 1 (Saccharomyces cerevisiae (strain ATCC 204508 / S288c) (Baker's yeast)) (UniProt P32657). Description: ScCHD-1 Enzyme Inhibition Assay. Also: in the data most compounds retested in dose-response had high values. The format is functional. Conditions: 30 µM.

For some assays here: Potency and affinity values are given separately.

Chain of Sialic acid-binding Ig-like lectin 9 (Homo sapiens) (Q9Y336 whole entry): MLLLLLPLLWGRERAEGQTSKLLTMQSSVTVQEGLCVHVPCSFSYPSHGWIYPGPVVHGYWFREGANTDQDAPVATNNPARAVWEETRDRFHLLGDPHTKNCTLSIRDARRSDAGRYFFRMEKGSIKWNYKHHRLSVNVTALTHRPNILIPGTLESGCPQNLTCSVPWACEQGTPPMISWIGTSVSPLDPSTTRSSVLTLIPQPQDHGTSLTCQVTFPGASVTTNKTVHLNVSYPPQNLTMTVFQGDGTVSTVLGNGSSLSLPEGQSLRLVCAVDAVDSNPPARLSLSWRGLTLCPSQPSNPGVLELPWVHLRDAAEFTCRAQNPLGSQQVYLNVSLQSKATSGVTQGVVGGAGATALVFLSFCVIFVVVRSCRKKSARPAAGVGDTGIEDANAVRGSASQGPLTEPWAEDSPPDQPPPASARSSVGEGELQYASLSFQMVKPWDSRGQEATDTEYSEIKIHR
Chain of Chromo domain-containing protein 1 (Saccharomyces cerevisiae (strain ATCC 204508 / S288c) (Baker's yeast)) (P32657 whole entry, the tested form may be a part): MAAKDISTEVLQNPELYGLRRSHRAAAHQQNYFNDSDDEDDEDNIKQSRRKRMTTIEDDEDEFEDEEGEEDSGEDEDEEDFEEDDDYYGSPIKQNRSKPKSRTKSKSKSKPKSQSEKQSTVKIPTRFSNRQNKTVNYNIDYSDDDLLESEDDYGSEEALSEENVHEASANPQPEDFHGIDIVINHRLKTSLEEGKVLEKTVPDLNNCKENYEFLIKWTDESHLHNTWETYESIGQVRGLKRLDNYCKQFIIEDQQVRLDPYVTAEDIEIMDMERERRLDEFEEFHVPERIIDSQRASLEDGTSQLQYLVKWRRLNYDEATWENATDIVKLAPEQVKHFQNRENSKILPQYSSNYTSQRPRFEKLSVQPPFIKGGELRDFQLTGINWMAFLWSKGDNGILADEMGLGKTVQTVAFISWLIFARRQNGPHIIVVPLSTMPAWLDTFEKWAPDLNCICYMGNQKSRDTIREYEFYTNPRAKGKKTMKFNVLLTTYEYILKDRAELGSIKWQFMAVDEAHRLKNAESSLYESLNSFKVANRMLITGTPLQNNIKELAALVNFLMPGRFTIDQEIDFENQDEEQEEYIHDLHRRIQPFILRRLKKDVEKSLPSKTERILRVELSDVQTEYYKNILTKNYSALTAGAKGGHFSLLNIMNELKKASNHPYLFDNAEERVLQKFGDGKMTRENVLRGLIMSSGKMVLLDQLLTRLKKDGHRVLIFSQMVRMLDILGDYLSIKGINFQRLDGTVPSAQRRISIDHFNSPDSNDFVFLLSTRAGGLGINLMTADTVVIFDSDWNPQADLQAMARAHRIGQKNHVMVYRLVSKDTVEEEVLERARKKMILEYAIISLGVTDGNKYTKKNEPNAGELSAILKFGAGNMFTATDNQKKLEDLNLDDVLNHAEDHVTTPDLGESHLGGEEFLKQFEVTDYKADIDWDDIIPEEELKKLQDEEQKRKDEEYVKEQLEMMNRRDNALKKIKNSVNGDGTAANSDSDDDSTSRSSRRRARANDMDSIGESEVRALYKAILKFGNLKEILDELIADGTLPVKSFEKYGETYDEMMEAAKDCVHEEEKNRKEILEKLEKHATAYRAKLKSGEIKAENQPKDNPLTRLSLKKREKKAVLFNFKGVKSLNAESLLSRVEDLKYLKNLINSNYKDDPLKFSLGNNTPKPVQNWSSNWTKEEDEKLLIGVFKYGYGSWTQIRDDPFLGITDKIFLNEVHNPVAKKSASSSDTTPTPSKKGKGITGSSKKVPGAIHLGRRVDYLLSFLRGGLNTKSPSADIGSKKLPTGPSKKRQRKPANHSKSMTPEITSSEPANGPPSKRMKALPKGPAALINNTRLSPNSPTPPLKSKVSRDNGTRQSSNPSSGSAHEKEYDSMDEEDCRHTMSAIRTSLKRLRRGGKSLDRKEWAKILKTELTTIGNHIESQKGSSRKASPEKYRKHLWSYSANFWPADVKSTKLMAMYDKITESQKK
Chain of Protein translocase subunit SecA (Escherichia coli (strain K12)) (P10408 whole entry): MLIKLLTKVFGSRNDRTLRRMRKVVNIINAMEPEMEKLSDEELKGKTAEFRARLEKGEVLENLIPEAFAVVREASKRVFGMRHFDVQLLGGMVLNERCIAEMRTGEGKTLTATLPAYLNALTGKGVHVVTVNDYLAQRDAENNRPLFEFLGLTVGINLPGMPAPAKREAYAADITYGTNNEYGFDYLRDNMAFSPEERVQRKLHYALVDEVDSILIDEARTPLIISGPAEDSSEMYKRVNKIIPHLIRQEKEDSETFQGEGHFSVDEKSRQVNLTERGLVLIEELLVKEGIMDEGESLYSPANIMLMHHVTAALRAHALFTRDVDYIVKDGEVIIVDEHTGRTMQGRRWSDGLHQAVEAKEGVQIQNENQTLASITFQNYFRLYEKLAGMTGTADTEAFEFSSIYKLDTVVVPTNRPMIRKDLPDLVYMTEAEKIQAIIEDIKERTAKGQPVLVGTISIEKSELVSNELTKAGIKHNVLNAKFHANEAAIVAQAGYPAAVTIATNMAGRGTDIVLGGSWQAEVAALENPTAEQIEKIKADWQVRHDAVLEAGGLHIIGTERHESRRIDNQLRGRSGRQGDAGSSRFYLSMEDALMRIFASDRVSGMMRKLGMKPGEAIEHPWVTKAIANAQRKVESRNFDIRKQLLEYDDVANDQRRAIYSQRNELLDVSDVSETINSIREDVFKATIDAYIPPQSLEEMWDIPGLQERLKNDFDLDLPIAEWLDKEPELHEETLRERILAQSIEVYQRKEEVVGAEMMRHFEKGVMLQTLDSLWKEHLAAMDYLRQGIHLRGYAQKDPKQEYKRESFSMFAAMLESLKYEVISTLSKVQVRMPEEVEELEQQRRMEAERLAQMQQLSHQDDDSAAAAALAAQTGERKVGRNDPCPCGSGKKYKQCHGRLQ

For the compound `O=S(=O)(NCC1CCOc2ccccc2C1)N1CCOCC1` (stereo not given), the Percent Effect is -5.96% in [1]; 15.6% in test [2]; 1.72% in test [3]; 13.8% in [4]; 3.83% in the test on Trypanosoma cruzi; -1.38% in test [5]. For the same compound, the Percent Effect in [6] was 11.8%; in the test filed under Homo sapiens it was 6.21%; in test [7] it was 3.23%; in test [8] it was 13.6%; in [9], 1.35%.
With `O=C(NC1CCCN(c2ncccn2)C1)c1ccoc1` (stereo not given), the Percent Effect is -3.61% in [1]; 23.7% in [2]; -4.63% in test [3]; -9.78% in [4]; -0.487% in the test with Trypanosoma cruzi; 2.37% in test [5]. Besides, the Percent Effect was 8.34% in [6]; 8.15% in the test filed under Homo sapiens; 3.19% in [7]; 15.6% in test [8]; -9.61% in [9].
Turning to `O=C(c1ccco1)N1CCC2(CCOC2)C1` (stereo not given), the Percent Effect was -0.538% in [1]; 12% in [2]; -4.74% in test [3]; -1.73% in [4]; -2.16% with Trypanosoma cruzi; 3.35% in [5]. In addition, the Percent Effect in [6] is 20.1%; in the test filed under Homo sapiens, -9.81%; in test [7], 1.06%; in test [8], 7.69%; in [9], -7.58%.
As for `Cc1ccccc1-c1cncc(C2CCN(C)CC2)n1`, the Percent Effect in test [1] was -3.38%; in test [2], -6.76%; in test [3], 8.25%; in [4] it was 2.29%; in the test with Trypanosoma cruzi it was 5.73%; in [5], -1.62%. Moreover, the Percent Effect in test [6] is -0.624%; in the test listed under Homo sapiens, -1.24%; in [7], 5.38%; in [8], 3.9%; in [9], -11.8%.
In the case of `Cc1nc(C)n(C2CCCN(C(=O)c3cnc[nH]3)C2)n1` (stereo not given), the Percent Effect in [1] was -4.48%; in [2], -2.7%; in test [3], -9.26%; in test [4] it was 8.79%; with Trypanosoma cruzi, -4.43%; in [5], 2%. Moreover, the Percent Effect in [6] is -2.7%; in the test filed under Homo sapiens, 0.378%; in [7], -5.42%; in test [8], 1.24%; in test [9] it was 6.8%.
With `COCCOc1ccc(NC(=O)C2CCC2)cn1`, the Percent Effect is -2.7% in test [1]; 17.7% in test [2]; 1.58% in [3]; -6% in test [4]; 0.85% with Trypanosoma cruzi; 5.7% in test [5]. In addition, the Percent Effect was 15.6% in [6]; -2.54% in the test listed under Homo sapiens; 9.36% in [7]; 16.5% in test [8]; -6.65% in test [9].
As for `CC(C)(C)n1cc(C(=O)N2CCN(Cc3ccccc3F)CC2)cn1`, the Percent Effect is -2.41% in [1]; 13.2% in test [2]; -1.01% in [3]; 8.67% in test [4]; 4.89% in the test on Trypanosoma cruzi; 0.383% in [5]. In addition, the Percent Effect in test [6] was 22.4%; in the test listed under Homo sapiens it was 10.5%; in [7], 6.37%; in [8], 21.9%; in test [9] it was -11.6%.
Take `CCCc1cc(=O)[nH]c2nnc(SCC(=O)NCc3ccc(C)cc3)n12`: the Percent Effect in test [1] is -0.143%; in test [2] it was 13.7%; in [3], -0.135%; in test [4], 6.56%; with Trypanosoma cruzi, 3.33%; in test [5], 13.6%. Moreover, the Percent Effect in test [6] is 20.2%; in the test listed under Homo sapiens it was 16.9%; in [7], 6.45%; in test [8] it was 17.5%; in test [9] it was -7.5%.
In the case of `O=C(NCCCn1nc2ccccn2c1=O)NC1CCC(O)CC1` (stereo not given), the Percent Effect in [1] was -2.16%; in [2] it was 2.74%; in test [3], 9.76%; in [4], 3.96%; in the test with Trypanosoma cruzi, -8.62%; in test [5] it was 0.455%. Also, the Percent Effect is 22.5% in [6]; 9.28% in the test listed under Homo sapiens; 0% in test [7]; 2.5% in test [8]; -4.68% in test [9].
As for `CC1CCN(S(=O)(=O)NCC2CCOc3ccccc3C2)CC1` (stereo not given), the Percent Effect in test [1] is -7.79%; in [2], 2.6%; in test [3], 4.04%; in test [4], 4.95%; in the test with Trypanosoma cruzi, -2.46%; in [5] it was -8.28%. The Percent Effect is 6.16% in test [6]; 23.1% in the test listed under Homo sapiens; 0% in test [7]; 3.7% in test [8]; -0.0656% in test [9].

The values above are taken from ChEMBL document CHEMBL3988442, “University of Dundee, Small-Polar-MMV Screening Library” (2021).
